Source: PubChem BioAssay (National Center for Advancing Translational Sciences (NCATS))
ATXN2 expr inh: ATXN2 expression inhibition | HEK-293 ATXN2-luciferase reporter, luminescence, 24 h | Potency, µM (top dose mostly 57 µM), without a hit: top-dose activity change, negative = inhibition, actives largely listed as inhibitors | 0.72% of 360,000 active; note: potency is the fitted concentration of half-maximal effect; % is set by controls: 0 for no effect and ±100 for the full control effect; nearly all actives have a fitted effect of over 55% in size
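ATXN2-luciferase reporter cells (luciferase flanked by upstream and downstream ATXN2 gene portions) were treated 24 h at 37 °C with compounds at up to 57 uM. SteadyGlo luminescence gave expression; GF-AFC fluorescence gave viability.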
ATXN viability: reduces viability in counter-screen for ATXN expression inhibitors; S2 cells (HEK-293 line with an ATXN2-luciferase reporter) viability, CellTiter-Fluor protease fluorescence, 24 h; 0.49% of 400,000 active; Potency, µM (series often up to 56.7 µM), most hits filed as cytotoxic; note: potency is the fitted concentration of half-maximal effect; nearly all actives have a fitted effect of over 40% in size
Integrin act MD: integrin-mediated muscular dystrophy alleviation activation. alpha7betagal myoblasts, beta-gal FDG fluorescence, 48 h. Potency, µM (doses to about 38.3 µM), without a hit: at the top dose activation, hits mostly activators. 0.064% of 350,000 active. AID 624291;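 note: potency is the fitted concentration of half-maximal effect; 100% = response of the positive control SU9516; nearly all actives have a fitted effect of over 60% in size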
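Alpha7betagal+/- myoblasts (passage 13) were plated 16-24 hr, then exposed to compounds (1:260 dilution of DMSO stock) for 48 hours at 37C. After MPER lysis, β-galactosidase reporter activity was read as FDG fluorescence (ex 480/em 540) after 30 minutes.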
IL1B secr inh: inflammasome signaling inhibition, IL-1 beta readout; THP-1 LPS/ATP IL-1B secretion, AlphaLISA, 16 h; active compounds read low; activity change, % at 57.5 µM; 4.7% of 360,000 active; in the data active = activity change below about -50%; inconclusive = mostly about -30% to -49%; note: % is set by controls: 0 for no effect and ±100 for the full control effect
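Secreted IL-1B measured by AlphaLISA bead assay after 16 h compound exposure of THP-1 cells; compounds (final up to 57.5 uM) added 1 h before LPS (250 ng/mL) and ATP (1.25 mM) stimulation; lower signal means less secretion.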
D3 ag: activates the human D3 dopamine receptor | P35462 | D3R DiscoveRx beta-arrestin cells, luminescence, 90 min | max activation, % | 0.58% of 410,000 active; in the data active = max activation above about 30%; note: 0% is about no effect
Target sequence (P35462 whole entry, looked up): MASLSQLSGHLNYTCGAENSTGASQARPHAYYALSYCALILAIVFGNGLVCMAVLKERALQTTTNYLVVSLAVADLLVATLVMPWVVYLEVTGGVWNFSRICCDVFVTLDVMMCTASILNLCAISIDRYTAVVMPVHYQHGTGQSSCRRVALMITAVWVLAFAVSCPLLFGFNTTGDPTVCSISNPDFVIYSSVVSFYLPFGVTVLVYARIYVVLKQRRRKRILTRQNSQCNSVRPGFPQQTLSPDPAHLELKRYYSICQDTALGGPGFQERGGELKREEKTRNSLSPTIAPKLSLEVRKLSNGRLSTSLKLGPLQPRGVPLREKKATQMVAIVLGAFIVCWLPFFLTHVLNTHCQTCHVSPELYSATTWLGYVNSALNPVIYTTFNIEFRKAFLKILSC
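Agonist-mode cell screen: cells plated at 1500/well and incubated overnight at 37 °C, then exposed to library compounds for 90 min at 37 °C. Detection reagent was added for 30–60 min at room temperature, and luminescence was read.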
DRD3 antagonist: blocks the human D3 dopamine receptor | D3R cells, DiscoveRx beta-arrestin luminescence, antagonist mode; active compounds read low | max response, negative = inhibition, % | 2.5% of 360,000 active | AID 652054; in the data active = max response below about -50%; inconclusive = no clear call, values can overlap the other calls; note: % is set by controls: 0 for no effect and ±100 for the full control effect
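Cells expressing the human receptor were seeded at 1500 cells/well, incubated overnight at 37 degrees C in 5% CO2, then exposed to library compounds with dopamine controls for 90 minutes at 37 degrees C before luminescent detection.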
* hit, by the source's call; i = inactive; ? = inconclusive; nt = no result given; ! = repeats disagree. A selection: hits, their analogues and other compounds. The true share with any hit is near 7%. Unless noted, calls come from the whole dose curve; as a rule, active = well fitted curve in the direction sought with a large enough effect; inconclusive = small, poorly fitted or top-dose-only effect, or another doubt; inactive = no such curve, though single readings can be large; an effect the other way counts as inactive or inconclusive.

SMILES	ATXN2 expr inh	ATXN viability	Integrin act MD	IL1B secr inh	D3 ag	DRD3 antagonist
COc1ccc(C)cc1NC(=O)C1CCC(CNc2c(N3CCOCC3)c(=O)c2=O)CC1 (stereo not given)	-5%	i	1%	-21	-1	-1
CC(C)(c1ccccc1)c1ccc(OCCCNCCO)cc1	-32%	?	-53%	?	-3	-75*
CCNC(=O)COC(=O)c1cc(S(=O)(=O)N2CCCc3ccccc32)ccc1Cl	11%	i	-20%	-94*	2	-5
CC(C)n1c(/C=C/c2ccccc2)nc2ccccc21	76%	i	-12%	-78*	-3	20
OC(C1=CC(=Cc2ccncc2)c2ccccc21)c1ccncc1 (stereo not given)	23%	i	-37%	-59*	9	2
C=CCC[C@@H](Cc1ccc(F)cc1)C(=O)OC[C@@H](Cc1c[nH]c2ccccc12)NC(=O)[C@@H](CC=C)CC(=O)N(CCO)Cc1ccccc1	?	?	-3%	-19	41*	129
COC(=O)Cc1cc(=O)oc2cc(O)ccc12	3%	nt	-3%	-70*	8	1
CCCCCCOc1ccc(/C=C/C(=O)Nc2sc3c(c2C(=O)OC)CCC3)cc1OC	?	14µM*	nt	nt	-37	nt
CC1CCN(Cc2c(C(=O)N/N=C/c3ccccc3O)nnn2-c2nonc2N)CC1	3.2µM*	i	-21%	91	5	11
CCCOc1ccc(C2Nc3cccc4cccc(c34)N2)cc1	10%	i	4%	34	-15	4
Cc1cc(C)cc(-n2nnnc2SCC(=O)Nc2nc(-c3ccc(Cl)cc3)cs2)c1	-7%	i	-34%	0	4	?
CC(=O)N1Cc2cc(C(=O)NCC(F)(F)F)nc(-c3cccc(-c4cccnc4)c3)c2[C@@H]1CCO	-12%	?	nt	72	-14	0
CC[C@@]1(c2ccccc2OC)C(=O)N(C(=O)OC)N1C(=O)OC	13%	i	?	-87*	3	6
COc1ccc(C)cc1Nc1n[n+](-c2ccccc2)c(-c2cc(OC)c(OC)cc2Br)s1	?	22µM*	-25%	-11	-40	0
CCN1C(=O)[C@H]2[C@@H](c3ccc(-c4cc(C(C)=O)cs4)cc3)N[C@@](Cc3ccccc3)(C(=O)OC)[C@H]2C1=O	9%	i	27%	8	37*	-14
COc1cccc(-c2nc(NC(C)C)c3ccccc3n2)c1O	1%	i	7%	?	9	43
O=C(NC1CCCCC1)C(c1cccnc1)N(C(=O)CCl)c1cccc(Cl)c1 (stereo not given)	20µM*	11µM*	-52%	-93*	-6	?
O=C(N/N=C/c1ccncc1)c1ccccn1	12%	i	-10%	8	1	3
CN(C)CCCN(C(=O)c1ccc(Br)s1)c1nc2cc3c(cc2s1)OCCO3	-9%	i	-46%	-93*	-11	-8
Cc1ccc(P(=O)(CSC(=N)N)c2ccc(C)cc2)cc1	2%	?	-14%	-63*	-7	-1
c1ccc2nc(-c3ccc(N4CCOCC4)cc3)ccc2c1	3.5µM*	i	3%	37	-2	20
CN(C(=O)Cn1cc(C#N)c2ccccc21)c1ccccc1	-11%	i	8%	9	-5	-14
COc1ccc(CN2[C@@H](CC(=O)O)c3cc(C(F)(F)F)ccc3S2(=O)=O)cc1	-5%	i	20%	-1	-7	-3
CC(=O)NC(c1ccc(C(C)C)cc1)c1ccc2cccnc2c1O (stereo not given)	3.2µM*	?	-35%	168	4	-20
COc1ccc(CN2CCNC(=O)C2CC(=O)NCc2cccc(C)n2)c(OC)c1 (stereo not given)	1%	i	-10%	2	2	-2
O=C(N/N=C/c1cccs1)c1n[nH]c2c1CCCC2	15µM*	i	-8%	-26	6	-15
